Source: PubChem BioAssay
Calls of active or inactive are those of the source.

Key:
[1] = system: PRMT1 (protein arginine N-methyltransferase 1); assay: small molecules binding arginine methyltransferase PRMT1 – biochemical, small-molecule microarray, 635 nm fluorescence, primary screen (AID 1088); conditions: higher = more signal;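 also: binding of Prmt1 protein to compounds spotted on small-molecule microarray slides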
[2] = growth effects on S. cerevisiae YJM789 – YJM789 clinical isolate, OD600, 24 h, basal, primary screen (AID 1089); conditions: higher = more signal, called active from +8 up or from −8 down;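 also: growth of clinical yeast isolate S. cerevisiae YJM 789 seeded 1000 cells per well; test concentration not given here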
[3] = S. pombe growth modifiers, basal conditions – strain 972, OD600, 24 h, no modulator, primary screen (AID 1090);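 also: basal condition with compound alone and no growth modifier present; test concentration not given here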; conditions: S. pombe 972 growth, higher = more signal, called active from +8 up or from −8 down
[4] = budding yeast growth modifiers under rapamycin – strain BY4716, OD600, 96 h, primary screen (AID 1091); also: test concentration not given here; conditions: S. cerevisiae BY4716 + rapamycin, higher = more signal, called active from +8 up or from −8 down
[5] = target: Torsin-1A-interacting protein 2 (Homo sapiens) (UniProt Q8NFQ8); assay: small molecules binding lysate-expressed LULL1 – cell lysate, human LULL1 lysate, 635/667 nm fluorescence, primary screen (AID 1092); conditions: small-molecule microarray, hLULL1 lysate binding, 635 nm fluorescence; higher = more signal;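 also: probe is lysate of COS7 cells overexpressing human LULL1; score merges per-feature 667 nm fluorescence with signal-to-noise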
[6] = optical density change of DRC41 E. coli – strain DRC41, OD650, 24 h, E. coli filamentation project, primary screen (AID 1093);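 also: MC1000 strain lacking acrAB efflux and sulA so SOS filamentation is blocked; test concentration not given here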; conditions: E. coli DRC41 growth, higher = more signal, called active from +8 up or from −8 down
[7] = probe aLefty2 binding to arrayed compounds – biochemical, biotinylated probe, 635/667 nm fluorescence, primary screen (AID 1094); conditions: small-molecule microarray, higher = more signal;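 also: score merges spot fluorescence near 667 nm with spot signal-to-noise ratio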
[8] = system: Noggin (protein binding on small-molecule microarray); assay: small molecules binding Noggin protein – biochemical, 635/667 nm fluorescence, primary screen (AID 1095); conditions: 635 nm fluorescence, higher = more signal;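 also: score merges 667 nm feature fluorescence with signal to noise over triplicate slides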
[9] = target: Neurogenic locus notch homolog protein 3 (Homo sapiens) (UniProt Q9UM47); assay: small molecules binding NOTCH3 protein – biochemical, 635/667 nm fluorescence, primary screen (AID 1096); conditions: small-molecule microarray, 635 nm fluorescence, higher = more signal
[10] = probe aEGFR binding to arrayed compounds – biochemical, biotinylated probe, 635/667 nm fluorescence, primary screen (AID 1097); conditions: small-molecule microarray, higher = more signal;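 also: probe is a biotinylated anti-EGFR antibody binding compounds printed on slides; score combines fluorescence near 667 nm and signal to noise of each spot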
[11] = system: Plasmodium falciparum Sir2 (PF13_0152, Sir2A); assay: Plasmodium falciparum Sir2A binding compounds – biochemical, small-molecule microarray, 635 nm fluorescence, primary screen (AID 1098); conditions: fluorescence 635 nm, higher = more signal;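 also: score merges spot fluorescence intensity with its signal-to-noise ratio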
[12] = probe aDKK1 binding to arrayed compounds – biochemical, biotinylated probe, 635/667 nm fluorescence, primary screen (AID 1099); conditions: small-molecule microarray, higher = more signal;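 also: score merges 667nm spot fluorescence with signal to noise across triplicate slides; reference of the scale not given here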
[13] = probe aCHRDL2 binding to arrayed compounds – biochemical, biotinylated probe, 635/667 nm fluorescence, primary screen (AID 1100); conditions: small-molecule microarray, higher = more signal
[14] = change in splice reporter luminescence, either direction, cell-based, HEK293, spliceosome inhibition project, primary screen (AID 1101); conditions: HEK293 splicing luciferase reporter, 24 h, higher = more signal, called active from +8 up or from −8 down;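 also: HEK293 cells carrying a splicing-competent luciferase reporter gene; test concentration not given here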
[15] = target: Fibroblast growth factor 10 (Homo sapiens) (UniProt O15520); assay: compounds binding fibroblast growth factor 10 – biochemical, small-molecule microarray, 635 nm fluorescence, primary screen (AID 1102); conditions: FGF10 binding, fluorescence 635 nm, higher = more signal
[16] = system: glycogen synthase kinase-3 (GSK3A per assay name; protocol says GSK3B); assay: compounds binding glycogen synthase kinase-3 – biochemical, small-molecule microarray, 635 nm fluorescence, GSK3A, primary screen (AID 1103); conditions: fluorescence 635 nm, higher = more signal; also: the record names both GSK3A and GSK3B
[17] = target: Epidermal growth factor receptor (Homo sapiens) (UniProt P00533); assay: compounds binding epidermal growth factor receptor – biochemical, small-molecule microarray, 635 nm fluorescence, primary screen (AID 1104); conditions: EGFR binding, higher = more signal;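 also: score merges 667 nm emission intensity with spot signal to noise over triplicate slides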
[18] = target: Follistatin-related protein 3 (Homo sapiens) (UniProt O95633); assay: compounds binding follistatin-related protein 3 – biochemical, small-molecule microarray, 635 nm fluorescence, primary screen (AID 1105); conditions: FSTL3 binding, higher = more signal;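 also: score merges emission near 667 nm and signal to noise per printed spot across three slides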
[19] = target: Dickkopf-related protein 1 (Homo sapiens) (UniProt O94907); assay: small molecules binding DKK1 protein – biochemical, small-molecule microarray, 635 nm fluorescence scan, primary screen (AID 1106); conditions: higher = more signal;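 also: score merges emission near 667 nm with signal to noise over three replicate slides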
[20] = system: Inhibin beta A chain (activin A); assay: small molecules binding activin A – biochemical, small-molecule microarray, 635 nm fluorescence scan, primary screen (AID 1107); conditions: INHBA, higher = more signal;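 also: mouse activin A protein probed at 4.33 µg/mL on printed slides; score merges bound-protein fluorescence near 667 nm with spot signal-to-noise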

Fibroblast growth factor 10 (Homo sapiens), sequence (O15520 whole entry, looked up): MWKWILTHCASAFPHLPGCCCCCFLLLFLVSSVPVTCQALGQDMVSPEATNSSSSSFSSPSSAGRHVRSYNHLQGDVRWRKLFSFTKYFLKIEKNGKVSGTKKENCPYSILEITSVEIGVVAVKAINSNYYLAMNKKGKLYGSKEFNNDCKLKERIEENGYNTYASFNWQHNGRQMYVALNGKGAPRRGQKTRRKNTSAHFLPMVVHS
Epidermal growth factor receptor (Homo sapiens), sequence (P00533 whole entry, looked up): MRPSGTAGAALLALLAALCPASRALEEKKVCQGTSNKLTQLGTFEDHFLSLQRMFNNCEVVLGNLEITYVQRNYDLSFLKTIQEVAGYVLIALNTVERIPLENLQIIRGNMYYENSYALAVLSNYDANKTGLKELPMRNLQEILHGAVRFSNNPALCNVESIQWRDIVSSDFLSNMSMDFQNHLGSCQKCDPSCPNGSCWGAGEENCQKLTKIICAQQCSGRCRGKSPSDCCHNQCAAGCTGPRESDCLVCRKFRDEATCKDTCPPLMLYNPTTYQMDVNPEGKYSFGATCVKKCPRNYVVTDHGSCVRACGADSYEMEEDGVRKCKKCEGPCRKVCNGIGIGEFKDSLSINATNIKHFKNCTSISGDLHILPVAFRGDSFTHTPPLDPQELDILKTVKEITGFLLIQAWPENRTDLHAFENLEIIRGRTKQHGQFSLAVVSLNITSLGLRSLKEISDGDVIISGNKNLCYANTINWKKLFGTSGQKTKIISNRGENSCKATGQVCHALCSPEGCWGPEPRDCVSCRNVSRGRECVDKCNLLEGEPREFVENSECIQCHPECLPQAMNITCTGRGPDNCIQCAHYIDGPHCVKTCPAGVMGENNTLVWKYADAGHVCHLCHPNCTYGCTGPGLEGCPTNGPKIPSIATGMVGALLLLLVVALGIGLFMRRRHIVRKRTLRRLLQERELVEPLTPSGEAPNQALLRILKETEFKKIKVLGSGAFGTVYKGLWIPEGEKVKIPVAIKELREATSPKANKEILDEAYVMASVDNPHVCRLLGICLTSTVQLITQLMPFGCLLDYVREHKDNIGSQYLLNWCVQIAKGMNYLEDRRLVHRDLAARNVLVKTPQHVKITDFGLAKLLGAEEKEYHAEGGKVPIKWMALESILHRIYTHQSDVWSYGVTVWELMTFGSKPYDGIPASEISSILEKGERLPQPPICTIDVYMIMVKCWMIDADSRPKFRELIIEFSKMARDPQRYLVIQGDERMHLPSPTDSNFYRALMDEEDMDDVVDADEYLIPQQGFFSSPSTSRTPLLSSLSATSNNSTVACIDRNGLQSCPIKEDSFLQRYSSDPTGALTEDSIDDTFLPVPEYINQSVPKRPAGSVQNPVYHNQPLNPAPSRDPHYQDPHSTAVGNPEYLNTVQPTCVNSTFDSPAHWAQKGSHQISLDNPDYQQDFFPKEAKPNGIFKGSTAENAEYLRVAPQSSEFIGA
Dickkopf-related protein 1 (Homo sapiens), sequence (O94907 whole entry, looked up): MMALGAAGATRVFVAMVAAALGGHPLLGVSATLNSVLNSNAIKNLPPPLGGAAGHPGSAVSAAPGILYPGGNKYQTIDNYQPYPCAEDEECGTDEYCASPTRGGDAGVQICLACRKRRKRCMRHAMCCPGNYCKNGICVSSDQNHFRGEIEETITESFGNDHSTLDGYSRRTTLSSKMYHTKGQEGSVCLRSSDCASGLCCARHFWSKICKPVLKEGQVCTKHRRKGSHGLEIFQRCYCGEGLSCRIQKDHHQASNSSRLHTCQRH
Torsin-1A-interacting protein 2 (Homo sapiens), sequence (Q8NFQ8 whole entry, looked up): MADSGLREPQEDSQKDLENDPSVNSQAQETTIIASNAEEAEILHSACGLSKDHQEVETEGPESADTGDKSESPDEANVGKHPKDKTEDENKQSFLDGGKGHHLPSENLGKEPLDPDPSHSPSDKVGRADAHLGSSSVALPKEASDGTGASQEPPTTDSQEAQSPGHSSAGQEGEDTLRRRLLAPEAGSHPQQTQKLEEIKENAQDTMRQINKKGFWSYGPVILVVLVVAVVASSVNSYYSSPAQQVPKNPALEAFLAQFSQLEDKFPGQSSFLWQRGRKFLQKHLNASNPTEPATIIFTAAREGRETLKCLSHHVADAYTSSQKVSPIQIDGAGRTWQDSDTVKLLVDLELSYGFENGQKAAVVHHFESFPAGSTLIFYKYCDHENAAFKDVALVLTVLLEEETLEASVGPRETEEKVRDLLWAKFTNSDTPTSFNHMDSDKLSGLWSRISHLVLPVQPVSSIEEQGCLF
Follistatin-related protein 3 (Homo sapiens), sequence (O95633 whole entry, looked up): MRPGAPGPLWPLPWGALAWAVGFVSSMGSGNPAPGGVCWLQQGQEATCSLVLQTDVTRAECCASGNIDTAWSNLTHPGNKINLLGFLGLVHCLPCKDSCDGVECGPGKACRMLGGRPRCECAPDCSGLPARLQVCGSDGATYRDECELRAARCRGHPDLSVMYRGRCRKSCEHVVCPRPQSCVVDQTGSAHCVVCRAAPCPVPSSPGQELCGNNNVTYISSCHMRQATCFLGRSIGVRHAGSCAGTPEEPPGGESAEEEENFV
Neurogenic locus notch homolog protein 3 (Homo sapiens), sequence (Q9UM47 whole entry, looked up): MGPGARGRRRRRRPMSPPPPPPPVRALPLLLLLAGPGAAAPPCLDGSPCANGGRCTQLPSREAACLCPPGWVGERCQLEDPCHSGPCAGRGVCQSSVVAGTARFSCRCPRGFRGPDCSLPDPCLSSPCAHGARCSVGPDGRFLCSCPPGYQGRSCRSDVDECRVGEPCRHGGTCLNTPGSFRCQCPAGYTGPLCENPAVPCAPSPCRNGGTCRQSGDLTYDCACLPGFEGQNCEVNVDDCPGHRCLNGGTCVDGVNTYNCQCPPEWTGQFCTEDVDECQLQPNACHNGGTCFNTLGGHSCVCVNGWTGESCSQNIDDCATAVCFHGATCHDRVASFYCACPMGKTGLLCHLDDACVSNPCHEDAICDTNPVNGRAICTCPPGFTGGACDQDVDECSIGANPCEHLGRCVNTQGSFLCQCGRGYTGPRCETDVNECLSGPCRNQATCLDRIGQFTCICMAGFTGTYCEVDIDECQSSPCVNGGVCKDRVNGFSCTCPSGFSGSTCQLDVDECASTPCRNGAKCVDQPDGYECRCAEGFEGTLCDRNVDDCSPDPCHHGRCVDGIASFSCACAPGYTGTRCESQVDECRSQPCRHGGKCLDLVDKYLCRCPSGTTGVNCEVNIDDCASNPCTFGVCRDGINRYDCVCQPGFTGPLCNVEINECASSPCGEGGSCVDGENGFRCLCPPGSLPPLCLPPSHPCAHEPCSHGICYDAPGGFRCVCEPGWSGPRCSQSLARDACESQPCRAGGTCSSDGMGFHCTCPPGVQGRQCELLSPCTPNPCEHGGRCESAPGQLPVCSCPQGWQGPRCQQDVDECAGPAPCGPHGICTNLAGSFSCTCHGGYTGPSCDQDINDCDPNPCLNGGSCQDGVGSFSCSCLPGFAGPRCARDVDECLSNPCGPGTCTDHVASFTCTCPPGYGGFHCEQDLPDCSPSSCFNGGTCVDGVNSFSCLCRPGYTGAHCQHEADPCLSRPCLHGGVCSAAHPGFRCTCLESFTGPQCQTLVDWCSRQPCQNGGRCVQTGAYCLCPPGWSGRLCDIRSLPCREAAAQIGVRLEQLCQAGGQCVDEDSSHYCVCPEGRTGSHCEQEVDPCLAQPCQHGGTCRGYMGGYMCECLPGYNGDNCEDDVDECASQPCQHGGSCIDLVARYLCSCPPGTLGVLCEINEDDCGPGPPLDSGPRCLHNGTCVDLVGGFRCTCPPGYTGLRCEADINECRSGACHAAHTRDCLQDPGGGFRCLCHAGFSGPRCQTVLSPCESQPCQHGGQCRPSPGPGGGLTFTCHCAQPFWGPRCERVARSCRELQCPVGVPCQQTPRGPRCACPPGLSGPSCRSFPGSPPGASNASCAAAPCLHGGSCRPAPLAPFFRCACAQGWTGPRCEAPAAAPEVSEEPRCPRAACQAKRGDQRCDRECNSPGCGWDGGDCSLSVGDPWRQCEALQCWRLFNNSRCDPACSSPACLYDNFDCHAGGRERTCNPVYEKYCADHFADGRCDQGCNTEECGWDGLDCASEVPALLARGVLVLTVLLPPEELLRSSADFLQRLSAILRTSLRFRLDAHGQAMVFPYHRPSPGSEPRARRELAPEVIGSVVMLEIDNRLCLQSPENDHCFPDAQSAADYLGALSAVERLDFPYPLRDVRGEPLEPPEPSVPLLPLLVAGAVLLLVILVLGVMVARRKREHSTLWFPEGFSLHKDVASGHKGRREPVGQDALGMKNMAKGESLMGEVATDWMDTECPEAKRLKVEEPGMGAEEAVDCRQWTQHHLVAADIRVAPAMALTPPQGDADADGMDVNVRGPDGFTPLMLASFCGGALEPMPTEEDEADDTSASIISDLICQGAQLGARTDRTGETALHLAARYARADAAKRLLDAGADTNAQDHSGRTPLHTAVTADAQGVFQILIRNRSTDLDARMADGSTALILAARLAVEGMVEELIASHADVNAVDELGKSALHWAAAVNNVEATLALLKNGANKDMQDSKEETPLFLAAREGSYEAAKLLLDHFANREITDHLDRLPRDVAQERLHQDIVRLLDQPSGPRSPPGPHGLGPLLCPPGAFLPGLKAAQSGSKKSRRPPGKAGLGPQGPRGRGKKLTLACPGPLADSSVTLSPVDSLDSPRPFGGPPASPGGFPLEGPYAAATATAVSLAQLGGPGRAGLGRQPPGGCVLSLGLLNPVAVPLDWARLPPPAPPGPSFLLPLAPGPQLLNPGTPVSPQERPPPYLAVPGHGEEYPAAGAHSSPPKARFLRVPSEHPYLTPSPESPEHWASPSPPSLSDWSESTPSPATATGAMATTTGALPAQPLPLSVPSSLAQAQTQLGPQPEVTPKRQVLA

Compound	composite z-score [1]	z-score [2]	z-score [3]	z-score [4]	composite z-score [5]	z-score [6]	composite z-score [7]	composite z-score [8]	composite z-score [9]	composite z-score [10]	composite z-score [11]	composite z-score [12]	composite z-score [13]	z-score [14]	composite z-score [15]	composite z-score [16]	composite z-score [17]	composite z-score [18]	composite z-score [19]	composite z-score [20]
Cc1ccc([C@H]2C(C(=O)O)=CCN2S(=O)(=O)c2ccc(C)cc2)cc1	0.472	-0.76 (inactive)	0.366 (inactive)	-0.18 (inactive)	2.82	-0.264 (inactive)	0.228	0.11	0.189	-0.0828	0.487	0.215	0.761	0.0638 (inactive)	0.214	0.47	-0.327	0.312	-0.345	1.03
O=C1[C@@]23C=C(Br)[C@H](C[C@@H]2COC3)[C@]12CO2	-1.63	-0.241 (inactive)	-9 (active)	0.403 (inactive)	0.246	-0.366 (inactive)	-0.14	-1.31	-1.5	-0.272	-1.5	-0.183	-0.188	1.91 (inactive)	-0.573	-0.88	-1.24	-0.858	-0.297	1.69
COc1ccc([C@H]2OC[C@@H]3CCC(=O)N32)cc1	-0.136	-0.481 (inactive)	-0.809 (inactive)	0.981 (inactive)	0.399	-0.013 (inactive)	-0.0699	0.397	1.01	0.0826	0.178	-0.235	-0.374	-0.00375 (inactive)	0.66	1.17	0.339	0.954	0.294	0.0892
[N-]=[N+]=NCc1ccccc1[C@@H]1OC(c2ccc(OCCCO)cc2)=N[C@]1(CCS(=O)(=O)c1ccccc1)C(N)=O	1.56	1.16 (inactive)	-1.17 (inactive)	-0.325 (inactive)	3.51	0.901 (inactive)	0.308	0.888	1.08	0.388	1.32	0.775	1.01	0.25 (inactive)	1.6	1.32	0.588	1.41	1.47	1.3
CC(CO)N1C(=O)[C@@H]2C3C(=O)OCCC/C=C\[C@H]3OC23C=CCN(CCN2CCOCC2)C(=O)[C@@H]13 (stereo not given in full)	0.871	-0.321 (inactive)	-0.802 (inactive)	-0.215 (inactive)	-0.675	-0.19 (inactive)	-0.207	-0.0152	0.159	-0.187	0.238	-0.412	-0.48	-0.669 (inactive)	0.516	0.494	-0.493	0.124	0.281	0.693
COc1ccc(NN2C(C(O)c3ccc(N(C)C)cc3)C=CC3C(=O)N(C4CCCCC4)C(=O)C32)cc1 (stereo not given)	1.51	-0.229 (inactive)	0.594 (inactive)	0.687 (inactive)	2.91	-0.386 (inactive)	0.329	0.134	1.09	0.174	1.01	1.15	0.649	-0.438 (inactive)	0.635	1.3	0.322	0.659	-0.28	0.814
C=CCC(OC(C)=O)[C@@H]1[C@@H](N(Cc2cc3ccccc3o2)C(=O)Cc2ccc(OC)cc2)c2cc(OCCCO)ccc2N1C(=O)c1ccc2ccccc2c1 (stereo not given in full)	-0.843	-0.179 (inactive)	0.568 (inactive)	0.194 (inactive)	-0.266	-0.457 (inactive)	-0.0097	-0.104	-0.379	-0.201	1.02	-0.172	0.395	-0.564 (inactive)	-0.0205	-0.683	-0.536	-0.0573	-0.306	1.16
COC(=O)[C@]1(CCC(=O)OC(C)(C)C)N=C(c2ccc(OCCCO)cc2)O[C@@H]1c1ccccc1	1.14	-0.401 (inactive)	-1.72 (inactive)	1.97 (inactive)	1.4	2.85 (inactive)	0.289	-0.499	0.0628	-0.0689	1.37	0.46	0.779	-0.783 (inactive)	-0.361	-0.495	-0.754	-0.577	-0.563	-0.0102
COc1ccc([Si](C)(C)[C@H]2[C@H](CC(=O)N3CCC[C@H]3CO)O[C@@]3(C(=O)N(Cc4cccc(N5CCOC5=O)c4)c4ccccc43)[C@@H]2C)cc1	1.55	-1.53 (inactive)	0.239 (inactive)	-1.71 (inactive)	1.02	1.78 (inactive)	-0.23	1.28	1.11	-0.0271	0.927	-0.195	-0.425	-0.298 (inactive)	0.578	0.712	0.909	1.3	0.437	1.11
CCCNC(=O)[C@@H]1c2ccccc2C(=O)N(Cc2ccccc2OC)[C@H]1c1ccc(CO)cc1	0.286	0.105 (inactive)	-0.19 (inactive)	0.353 (inactive)	3.06	0.387 (inactive)	-0.139	0.986	1.11	-0.142	1.37	0.0051	0.4	0.233 (inactive)	0.714	0.68	0.0755	0.995	0.216	-0.258
